# According to PubChem BioAssay AID504648 (National Center for Advancing Translational Sciences (NCATS), 2011):
# About 610 (0.16%) of roughly 390,000 compounds were called active. A call without a number means that no potency is given here. Not shown: some 4% with an inconclusive outcome. The call rests on the fitted dose curve; in most records, active means well fitted inhibition curve with a large enough effect; inconclusive means small, poorly fitted or top-dose-only effect, or effect the other way, or another doubt; inactive means no such curve, though single readings can be large or run the other way. Many of the other results were omitted from the sample, so actives are more common in it than they were.
# Test: Nrf2 qHTS screen for inhibitors: counterscreen for cytotoxicity
# Conditions: A549 ARE-Fluc cells, CellTiter-Fluor viability, 18-24 h; series mostly up to 46 µM
# Text: NIH Molecular Libraries Probe Production Network [MLPCN]
# NIH Chemical Genomics Center [NCGC]
# Assay Provider: Shyam Biswal, Johns Hopkins University
# Nrf2 is a transcription factor that maintains cellular redox homoestasis and protects cells from xenobiotics. Nrf2 binds to the antioxidant response element (ARE) to induce gene expression of a broad spectrum of genes that encode for antioxidants. […] Finding a small molecule that act as an inhibitor of Nrf2 function would represent a novel therapeutic target that could lead to improvement in survival of patients undergoing chemo- and/or radio- therapy.
# So here we implemented a counterscreen to weed out the cytotoxic compounds.
# 1. Shibata, T., et al., Genetic Alteration of Keap1 Confers Constitutive Nrf2 Activation and Resistance to Chemotherapy in Gallbladder Cancer. Gastroenterology, 2008.
# 2. Sjoblom, T., et al., The consensus coding sequences of human breast and colorectal cancers. Science, 2006. 314(5797): p. 268-74.
# NCGC Assay Protocol Summary:
# A concentration-response assay was performed with A549 ARE_Fluc cells which are suspended in 5% FBS OPTI-MEM. Five uL were dispensed into 1536-well white TC-treated plate using the Kalypsys dispenser to achieve a density of 5000 cells/well in all columns except column 1. The plate is incubated at 37deg C at 5% CO2 for 2 hours before 23 nL of compounds are added with the Kalypsys pin tool equipped with a 1,536-pin array containing 10-nL slotted pins (FP1S10, 0.457-mm diameter, 50.8 mm long; V&P Scientific). The control compounds Budesonide and Staurosporine are both added at a concentration of 2mM and Budesonide is also added as a 1:10 titration, starting at 200uM, to achieve dose-response. After an 18-24 hour incubation at 37deg C at 5% CO2, 5ul of medium is added to column 1. Afterwards 1ul of 5x of CellTiter-Fluor (Promega) is added to every well. The plate is then incubated at 37deg C at 5% CO2 for 30 minutes before they are read on the ViewLux (Perkin Elmer) for a fluorescent read Ex=405(10)/Em=525(10) for a 3 second exposure, 2x binning, and high gain. Then 3 uL of 3x BugLite is dispensed into all wells and the plate is incubated at ambient room temperature for 15 minutes. Afterwards another ViewLux read is performed using the clear filter to get a luminescent read with the settings of 40 second exposure, 2x binning, and high gain. Cytotoxicity is assessed through the first fluorescent read and then biochemical activity against Nrf2 is measured in the luminescent read.
# Potency means the concentration at half of the fitted maximal effect.
row,SMILES,Potency
1,CCN1CCN(CCCNC(=O)c2ccc3c(c2)sc2nc(-c4ccc(OC)cc4)cn23)CC1,inactive
2,CN=C1C=C/C(=N/N=c2\ccn(O)cc2C)C=C1C,16.4 µM (active)
3,COc1ccc(-c2nc(S(=O)(=O)c3ccccc3)c(N3CCCCC3)o2)cc1,inactive
4,C/C(=N/NC(=O)CSc1ccccn1)c1ccc([N+](=O)[O-])cc1,inactive
5,CCOc1ccc(NC(=O)c2c(NCc3cccc(OC)c3OC)sc3c2CCC3)cc1,inactive
6,O=C(/C=C/c1ccc([N+](=O)[O-])o1)NNC(=O)c1ccc(F)cc1,14.6 µM (active)
7,COc1cc(NS(=O)(=O)c2ccc3c(c2)OCC(C(=O)N2CCCC2)O3)cc(OC)c1 (centres undefined),inactive
8,O=C(Nc1nc2ccc([N+](=O)[O-])cc2s1)c1ccc(S(=O)(=O)N2CCCc3ccccc32)cc1,9.2 µM (active)
9,Cc1ccccc1OCCSc1nc2ccc(NC(=O)c3ccco3)cc2s1,inactive
10,COc1ccc(-c2ccc(C3C4C=CCCC4(C)C(=O)N3Cc3ccccc3)c(F)c2)cc1OC (centres undefined),inactive
11,COc1ccc(CN(Cc2ccccc2)C(=O)c2ccc(O)cc2)cc1COc1ccc(NC(C)=O)cc1,inactive
12,COc1ccc(C(CCN2CCOCC2)c2c(OC)cc(OC)c3c2OC(=O)CC3c2ccc(OC)cc2)cc1 (centres undefined),inactive
13,Cc1ccc(C)c(CN2C(=O)c3ccccc3S(=O)c3ccc(C(=O)N4CCOCC4)cc32)c1 (centres undefined),inactive
14,COc1cc(C(CCN2CCN(c3ccccc3)CC2)c2c(OC)cc(OC)c3ccc(=O)oc23)cc(OC)c1OC (centres undefined),inactive
15,O=C1CN(Cc2ccccc2)S(=O)(=O)c2ccccc21,inactive
16,O=S(=O)(c1cccc(C(F)(F)F)c1)N1CCN(c2nc(-c3cccs3)nc3ccccc23)CC1,inactive
17,O=C1CCCC2=C1[C@@]1(CCC(c3ccccc3)C1)N=C(Nc1nc3ccccc3o1)N2 (some centres undefined),inactive
18,O=C1NS(=O)(=O)c2ccccc21,inactive
19,CCN(CC)CCC(c1ccc2c(c1)OCO2)c1c(OC)cc(OC)c2c(-c3ccccc3)cc(=O)oc12 (centres undefined),inactive
20,O=C(COc1ccccc1)Nc1ccc(N2CCN(C(=O)c3cccs3)CC2)cc1,inactive
21,C=CCNC(=O)c1ccc2nc(-c3ccco3)c(-c3ccco3)nc2c1,inactive
22,COC(=O)C(CC(C)C)NS(=O)(=O)c1cc(Br)ccc1Br (centres undefined),inactive
23,CCN1C(=O)c2ccccc2Sc2ccc(NC(=O)Cc3ccc(OC)cc3)cc21,inactive
24,CCOC(=O)c1c(C)[nH]c2c1-c1ccccc1C(=O)C2=O,23.1 µM (active)

row,SMILES,Potency
1,CCCS(=O)(=O)Nc1cccc(-c2cn3ccsc3n2)c1,inactive
2,COc1ccc(C2/C=C\CN(C(=O)c3ccc(C)cc3)C(Cc3ccccc3)C(=O)N2Cc2ccc(F)cc2)cc1 (centres undefined),inactive
3,Cc1cccc(C)c1-n1c(C)cc(/C=C2\C(=O)NN(c3ccccc3)C2=O)c1C,20.6 µM (active)
4,COc1cccc(NC(=O)Nc2ccc3c(c2)N(C)C(=O)c2ccccc2S3)c1,inactive
5,Cc1ccc(S(=O)(=O)N2CCN(c3nc(-n4cnc5ccccc54)nc4ccccc34)CC2)cc1,inactive
6,CN1CCOc2cc(S(=O)(=O)N3CCN(S(=O)(=O)c4c(F)cccc4F)CC3)cnc21,inactive
7,COc1ccc(C(=O)NC(=S)N2CCNC(=O)C2CC(=O)OC(C)C)cc1 (centres undefined),inactive
8,O=C(c1ccco1)N(Cc1cccs1)c1ccc(O)cc1,inactive
9,Cc1noc(C)c1-c1ccc2ncnc(NCc3ccc(F)c(F)c3)c2c1,inactive
10,COc1ccc(CCn2c3c(c(=O)[nH]c2=S)CN(C(C)C)CN3)cc1OC,inactive
11,Cc1ccc(-c2nnc3ccc(SCC(N)=O)nn23)cc1,inactive
12,O=C1Nc2ccc(Br)cc2/C1=N/N=C/C1=C(N2CCOCC2)C(=C\c2ccccc2)/CC1,18.4 µM (active)
13,Oc1ccc(Cl)cc1C1C=C(c2ccc3c(c2)OCO3)NC(c2c(F)cccc2Cl)N1 (centres undefined),inactive
14,N#CN1CCC(NS(=O)(=O)c2cccc(F)c2)C1 (centres undefined),inactive
15,CCC(C)Nc1oc(-c2ccc(COc3ccc(Cl)cc3)o2)nc1C#N (centres undefined),inactive
16,COc1ccc(C2Nc3ccccc3C(=O)N2Cc2ccc(CNC(=O)CO)cc2)cc1COc1ccc(NC(C)=O)cc1 (centres undefined),inactive
17,CCCCCCC1(C)NC(c2ccc3c(c2)OCO3)=CC(c2ccccc2O)N1 (centres undefined),inactive
18,CCOc1ccc(-c2n[nH]c3c2C(c2ccccc2OC)N(c2ccc(Br)cc2)C3=O)cc1 (centres undefined),inactive
19,Cc1c(N=Nc2ccc(N(C)C)cc2)c(=O)n(-c2ccccc2)n1C,18.4 µM (active)
20,COC(=O)CCc1ccccc1S(=O)(=O)N(CCC(=O)OC)Cc1ccccc1,inactive
21,CNC(=O)CN1C(=O)c2cccnc2Sc2ccccc21,inactive
22,COc1ccccc1NC(=O)CSC1=Nc2ccccc2C2=NC(CC(=O)NCc3cccs3)C(=O)N12 (centres undefined),inactive
23,Cc1oc2c(c1C(=O)N1CCOCC1)C(=O)c1ccccc1C2=O,16.4 µM (active)
24,O=C(Nc1cccc2cccnc12)C(F)(F)F,inactive

row,SMILES,Potency
1,CC1CC(=NNC(=O)C2COc3ccccc3O2)CC(C)(C)C1 (centres undefined),inactive
2,CCn1cc(/C=C2/SC(=S)NC2=O)c(C)n1,18.4 µM (active)
3,OC[C@@H]1O[C@H](n2cnc3c(SCc4ccccc4)ncnc32)[C@H](O)[C@H]1O,inactive
4,CNC(=O)c1ccsc1NC(=O)c1ccc(S(=O)(=O)N2CCc3ccccc32)cc1,inactive
5,CC[n+]1cc(C)ccc1/C=C/c1ccc(N(C)C)cc1,9.2 µM (active)
6,O=C(Nc1cccc(S(=O)(=O)Nc2ccc(Cl)cc2)c1)c1ccc2c(c1)OCCO2,16.4 µM (active)
7,O=C(O)C1CC=CC2CCN(C3CCCCC3)C(=O)C21 (centres undefined),inactive
8,Cc1cc2c(s1)c1cnn(Cc3cc(F)c(Cl)cc3Cl)c(=O)c1n2C,inactive
9,CCO/C=C1\C(=O)N(c2ccc(OCC)cc2)C(=O)c2ccccc21,inactive
10,O=C(CNC(=O)c1ccc(Cl)cc1Cl)OC(C(=O)Nc1cc(C(F)(F)F)ccc1Cl)c1ccccc1 (centres undefined),inactive
11,COc1ccc(S(=O)(=O)N2CCCC(C(=O)Nc3ccc(NC(=O)c4ccccn4)cc3)C2)cc1 (centres undefined),inactive
12,CC(=NNC(=S)N1CCCCCC1)c1ccccn1,20.6 µM (active)
13,COc1ccc(C2Nc3ccccc3C(=O)N2Cc2ccccc2)cc1COc1ccc(C(N)=O)cc1 (centres undefined),inactive
14,COc1ccc(C2=Nn3c(nnc3-c3ccccc3O)SC2)cc1,inactive
15,O=[N+]([O-])c1ccc(S(=O)(=O)N2CCN(c3nc(-c4ccccc4)nc4ccccc34)CC2)cc1,inactive
16,N#Cc1nc(NCc2ccc(Cl)c(Cl)c2)c2ncn(CCCO)c2n1,inactive
17,Cc1c(Cl)cccc1-c1ccc(CNCCCSc2nnnn2C)o1,inactive
18,O=C1C[C@@H](c2ccc3ccccc3c2)N1S(=O)(=O)c1ccccc1[N+](=O)[O-],inactive
19,COc1ccc(N2CCN(S(=O)(=O)c3ccc4c(c3)CC(=O)N4)CC2)cc1,inactive
20,Cc1ccc(C)c(N2CCN(C(=O)Cn3nc(C)c4sc5ccccc5c4c3=O)CC2)c1,inactive
21,CN(C)c1ccc(C(=O)NCC(=O)OC(C(=O)Nc2cc(C(F)(F)F)ccc2Cl)c2ccccc2)cc1 (centres undefined),inactive
22,Cc1ccc(NS(=O)(=O)c2ccc(C(=O)NCCCN3CCOCC3)cc2)cc1,inactive
23,O=C(c1ccc2c(=O)n(Cc3ccco3)c(=S)[nH]c2c1)N1CCCC1,inactive
24,COc1ccc(C(=O)N(Cc2ccccc2)Cc2ccc(OC)c(COc3ccc(NC(C)=O)cc3)c2)c(O)c1,inactive

row,SMILES,Potency
1,CC(=O)Nc1ccc(C(=O)Nc2cccc(S(=O)(=O)NC3=NCCC3)c2)cc1,inactive
2,COc1ccc(C2/C=C\CN(Cc3ccco3)C(C)C(=O)N2Cc2ccc(F)cc2)cc1 (centres undefined),inactive
3,COC(=O)Cc1csc(/N=C/c2c(O)n(-c3cccc(C(F)(F)F)c3)c(=O)c3ccccc23)n1,inactive
4,CC(/C=C/c1ccco1)=N/NC(=O)C1COc2ccccc2O1 (centres undefined),inactive
5,COc1ccc2c(CNCCc3ccccc3C)c(C(=O)O)n(Cc3ccccc3C)c2c1,inactive
6,C=C1CCN(C(CC(C)C)C(=O)N2CCOCC2)S(=O)(=O)c2ccccc21 (centres undefined),inactive
7,CN(C)Cc1cn(-c2ccccc2)nc1-c1ccccc1,inactive
8,O=C(NC(c1ccco1)c1cc(Cl)c2cccnc2c1O)c1ccccc1 (centres undefined),inactive
9,CCOc1ccc(CC(=O)NCCc2csc3nc(-c4ccccc4F)nn23)cc1,inactive
10,O=C(Nc1ncc([N+](=O)[O-])s1)C1COc2ccccc2O1 (centres undefined),20.6 µM (active)
11,CCOc1ccc(NC(=O)C(CC(C)C)N2Cc3ccccc3C2=O)cc1 (centres undefined),inactive
12,O=C1c2ccccc2C(=O)N1c1ccc(S(=O)(=O)N2CCOCC2)c2ccccc12,inactive
13,CC1(C)CCc2cc(S(=O)(=O)N3CCN(c4nc(-c5cccs5)nc5ccccc45)CC3)ccc2O1,inactive
14,COc1ccccc1CNc1ccc(-c2nc(-c3ccccc3C)no2)cc1[N+](=O)[O-],inactive
15,C/C=C/c1ccc(OCCOc2ccc(C=O)cc2OC)c(OC)c1,inactive
16,COc1ccc(C2CC(O)(c3ccccc3)Oc3cc(C)cc(C)c32)cc1 (centres undefined),inactive
17,Cc1ccc(S(=O)(=O)NC(N)=NCCC[C@@H](NC(=O)CNC(=O)c2ccccc2)C(=O)Nc2cc(C(F)(F)F)ccc2Cl)cc1,inactive
18,Cc1ccc(-c2nc3ccccn3c2Nc2ccc(F)cc2)o1,inactive
19,CCOc1ccc(Br)cc1CSC(=N)N,20.6 µM (active)
20,Cc1ccc(CN2CCCn3nc(C(=O)NCc4ccccc4Cl)cc3C2=O)cc1,inactive
21,COCC(C)NCc1cc(Br)ccc1OC (centres undefined),inactive
22,CCCN1CCC(=O)N(C(CSc2ccc(C)cc2)Cc2ccccc2)CC1 (centres undefined),inactive
